Shiga inhibitor – Shiga toxin inhibition; 9.2% of 290,000 active; inhibition, % at 38.7 µM; Vero cells, Shiga toxin protein synthesis inhibition reporter; in the data active = inhibition mostly above about 28%, no sharp cut-off; inactive = mostly below about 43%; note: 0% is about no effect
Cycloheximide cs – affects cycloheximide protein synthesis inhibition readout, counter-screen; cell reporter, cycloheximide protein synthesis inhibition counterscreen; max response, %; 12% of 300,000 active; AID 2314; in the data active = max response mostly above about 13%, no sharp cut-off; inactive = mostly below about 14%; note: read at 38.3 µM for the half of the compounds with a filed dose; 0% is about no effect
NS1 inh – inhibitors of influenza NS1 protein function | 0.4% of 270,000 active | Potency, µM (series often up to 46.1 µM), without a hit: at the highest dose activity, positive = more growth; note: potency is the fitted concentration of half-maximal effect; actives are rising curves; nearly all actives have a fitted effect of over 50% in size
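Recovery from NS1-induced slow growth read by OD600 in budding yeast switched to galactose assay medium (pH 6.0, -URA) at 1:100 dilution. Compound 23 nl per well; the matching strain lacking NS1 serves as control.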
SARS PLpro yeast – inhibitors of SARS-CoV papain-like protease in yeast. AID 485353. 0.19% of 330,000 active. Potency, µM (top dose mostly 32.9 µM), without a hit: top-dose activity, positive = growth rescue, most hits filed as activators. S. cerevisiae expressing SARS-CoV PLpro, growth rescue; note: potency is the fitted concentration of half-maximal effect; 0% is about no effect; nearly all actives have a fitted effect of over 55% in size
* marks the source's active call; other numbers are inactive results; ? = inconclusive; nt = no result shown. Most compounds without a hit are left out; they make up all but 12% or so of the library. Unless noted, calls come from the whole dose curve.

SMILES | Shiga inhibitor | Cycloheximide cs | NS1 inh | SARS PLpro yeast
Nc1ncnc2c1ncn2[C@@H]1O[C@H](CNS(=O)(=O)c2ccc3c(c2)CCN(C(=O)C(F)(F)F)C3)[C@@H](O)[C@H]1O | nt | nt | nt | 8%
COc1ccc(CCN=CC2=C(O)CCCC2=O)cc1OC | 9 | -1 | 4% | 13%
Cc1ccccc1C(=O)NC(=S)Nc1ccccc1N1CCCC1 | 8 | -3 | 2% | -1%
N/C(=N\OC(=O)c1cccc2ccccc12)c1cccnc1 | 94* | 42* | -1% | 0%
Cc1ccc(C)c(-c2nc3ccc(N)cc3[nH]2)c1 | 33 | 14* | ? | 0%
CCOc1ccc(S(=O)(=O)/N=C(\N)c2ccccc2)cc1 | 17 | -2 | -4% | -2%
Cc1ccc(Cn2ccc(NC(=O)c3cc(-c4ccc5c(c4)OCO5)on3)n2)cc1 | -10 | -3 | -1% | 14%
O=C(Oc1c(Br)cc(Br)c2cccnc12)N1CCCCC1 | 24 | 32* | nt | -2%
CC(C)Oc1ccc(/C(O)=C2/C(=O)C(=O)N(CCN(C)C)C2c2ccco2)cc1 (stereo not drawn) | 134* | 39* | -8% | -1%
Cc1ccc2[nH]c3c(=O)n(CC(=O)Nc4ccccc4N4CCN(C)CC4)ncc3c2c1 | -5 | -2 | 8% | 1%
Cc1cc2c(s1)c1c(n2C)C(=O)N(Cc2ccccc2F)C1 | nt | nt | nt | -1%
COc1ccc(C2NC(=O)C(C)S2)cc1 (stereo not drawn) | -34 | -6 | 1% | 2%
CCCCOc1ccc(C(=O)Nc2ccc(CN3CCOCC3)cc2)cc1 | -4 | 2 | -2% | -7%
CCOc1ccc(NC(=O)c2cccc(NC(=O)c3ccccc3)c2)cc1 | 53* | 17* | 13% | -1%
COc1ccc(C(=O)C2CCCN(C(=O)/C=C/c3cnc[nH]3)C2)c(C)c1 (stereo not drawn) | 10 | 12 | 20% | nt
CC(=O)Nc1ccc(N2C(C(C)=O)=NN(c3ccccc3)C2c2cccs2)cc1 (stereo not drawn) | 6 | 0 | 12% | 1%
Cc1cc(NS(=O)(=O)c2ccc(NC(=O)/C=C/c3c(F)cccc3Cl)cc2)nc(C)n1 | -3 | 6 | 9% | 0%
COC(=O)c1[nH]c2ccc(C)cc2c1NC(=O)Nc1ccc(OC)cc1 | 40 | 19* | -3% | 6%
Cc1c(C(=O)Nc2cccc([N+](=O)[O-])c2)cnn1-c1ccccc1 | 113* | 47* | -17% | -6%
CCCCOC(=O)c1ccc(NC(=O)c2ccccc2OC)cc1 | 29* | 7 | -13% | -28%
COc1cccc(NC(=S)NCCC(c2ccccc2)c2ccccc2)c1 | -4 | 11 | 11% | 27%
CCc1ccc(OCCn2cccn2)cc1 | 59* | 34* | nt | 1%
Cc1ccc(C)c(S(=O)(=O)N2CCCOC2CNC(=O)C(=O)NCCCn2ccnc2)c1 (stereo not drawn) | -6 | -3 | -3% | 16%
O=C1C2C3C=CC(C4CC34)C2C(=O)N1/N=C/c1ccc([N+](=O)[O-])o1 (stereo not drawn) | 16 | 22* | nt | -13%
COc1ccc([C@@H](C)c2cc3c(cc2O)OCO3)cc1 | nt | nt | -8% | nt
SMILES | Shiga inhibitor | Cycloheximide cs | NS1 inh | SARS PLpro yeast
CC(=O)NNC(=S)NC(=O)c1ccc(C)cc1 | 5 | -2 | -2% | 1%
Cc1ccc(-n2cccn2)c(CN2CCCC(CNC(=O)c3ccc(F)cc3)C2)c1 (stereo not drawn) | -7 | 1 | 5% | -1%
Nc1c2c(nc3ccccc13)CCCC2 | -5 | 7 | -7% | -4%
COc1ccc(S(=O)(=O)Nc2noc3ccccc23)cc1OC | -8 | -1 | -1% | 0%
CC1S/C(=N/N=C/c2ccco2)N(Cc2ccccc2)C1=O (stereo not drawn) | 99* | 35* | 3% | -3%
Cc1cc(C)nc(CCNC(=O)c2cc(COc3c(F)cccc3F)on2)n1 | -6 | 1 | 5% | 0%
O=c1ccn(Cc2ccccc2)c2ccccc12 | 24 | 1 | -8% | -2%
CCOC(=O)c1cc(-c2ccc(OC)cc2OC)nn1-c1ccc(C(=O)O)cc1 | 5 | 21* | 3% | 1%
CCOC(=O)CNC(=O)CSc1nnc(NC(=O)c2ccccc2Cl)s1 | 59* | 29* | 1% | -1%
Cc1cccc(-c2nsc(SCC(=O)Nc3ccc4c(c3)OCO4)n2)c1 | 36* | 27* | 2% | -7%
COc1ccc(NC(=O)CC(C)=O)c(OC)c1 | 23 | 7 | 5% | -1%
CCn1c2ccccc2c2cc(NC(=O)CC(C)=O)ccc21 | 11 | -4 | 5% | -13%
O=C(Cc1cccs1)Nc1ccccc1 | 30 | 4 | -8% | 1%
CCCc1cc(N2CCOCC2)n2ncc(-c3ccccc3)c2n1 | 58* | 39* | -3% | 1%
COc1ccc(OC)c(NC(=O)Nc2nnc(N3CCCCC3C)s2)c1 (stereo not drawn) | 34 | 8 | -1% | 1%
O=C(c1cccc([N+](=O)[O-])c1)N1CCCC(C(=O)N2CCc3ccccc3C2)C1 (stereo not drawn) | -3 | -5 | 5% | 27%
O=C(N/N=C/c1cn(-c2ccccc2)nc1-c1cccs1)c1ccncc1 | 50* | 32* | -2% | -4%
CC1CCN(CCCOc2ccc(Br)cc2Cl)CC1 | 29* | 22* | -4% | -5%
c1ccc(C2COC(c3cccs3)=N2)cc1 (stereo not drawn) | 39 | 23* | -5% | -1%
Fc1ccccc1Nc1nc2ccccc2n2nnnc12 | 53 | 41* | -8% | 3%
Cc1ccc(S(=O)(=O)N2CCC(=O)N(C(COCc3cccc(C(F)(F)F)c3)Cc3ccccc3)CC2)cc1 (stereo not drawn) | -13 | -2 | 28% | -9%
Cc1ccc(OCc2cc(C(=O)NCC(C)(C)N3CCOCC3)no2)cc1C | -20 | -2 | -29% | -1%
c1ccc(-c2nc(N3CCOCC3)s[n+]2-c2ccccc2)cc1 | 40* | 57* | -3% | -12%
CCC(=O)NC(=S)Nc1cccc(NC(=O)c2ccccc2C)c1 | 20 | -3 | nt | 0%
CC(=O)c1cccc(NC(=S)NC2CCCCCCC2)c1 | 20 | 10 | 16% | 1%
SMILES | Shiga inhibitor | Cycloheximide cs | NS1 inh | SARS PLpro yeast
CC(C)(O)C#Cc1ccc(C(=O)NCCC(=O)O)s1 | 13 | -4 | nt | 1%
O=C(Nc1ccccc1-c1nc2ccccc2s1)c1ccc(Br)o1 | -5 | 2 | 5% | -10%
O=C(NCc1ccc2c(c1)OCO2)Nc1ccc([N+](=O)[O-])cc1 | -2 | 3 | 11% | 1%
O=C(C[n+]1cn(C(F)F)c2ccccc21)c1ccc(Br)cc1 | 62* | 28* | -37% | -2%
CC(=O)NCCc1nc2cc(NC(=O)c3ccccc3Cl)ccc2n1C | 26 | 17* | -2% | 12%
Cc1cc(C)cc(N(CC(=O)N2CCN(Cc3ccccc3)CC2)S(=O)(=O)c2c(C)noc2C)c1 | -8 | -1 | -54% | -8%
CC(C)c1nnc(NC(=O)CCC2CCCCC2)s1 | 19 | 12 | 3% | 5%

Assay outcomes (PubChem)
